# Source: PubChem BioAssay (NCATS)
# Records with an inconclusive call do not appear. Where a call stands in place of a potency, no number is given. The source holds several records for some structures; these can differ, active in one and inactive in another. Calls of active or inactive are those of the source. Unless noted, the call rests on the fitted dose curve; in most records, active means well fitted curve in the direction sought with a large enough effect; inconclusive means small, poorly fitted or top-dose-only effect, or another doubt; inactive means no such curve, though single readings can be large; an effect the other way counts as inactive or inconclusive.
# Legend:
# C33A = assay: Primary qHTS to identify gynecologic anti-cancer compounds using libraries of approved drugs and bioactive compounds (AID 1345084); conditions: Gynecologic cancer cell panel viability, ATPlite luminescence, 48 h; series mostly up to 57.5 µM; further: nearly all actives have a fitted effect of over 55% in size; further: potency means the concentration at half of the fitted maximal effect
# Procedure, shortened: (§1)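 Five-concentration response, 48 h; readout is ATP-driven luciferase luminescence.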
# CAOV3 = assay: as above; conditions: Gynecologic cancer cell panel viability, ATPlite luminescence, 48 h; series mostly up to 57.5 µM
# Procedure, shortened: as §1
# CASKI = assay: as above; conditions: Gynecologic cancer cell panel viability, ATPlite luminescence, 48 h; series mostly up to 57.5 µM
# Procedure, shortened: as §1
# Es-2 = assay: as above; conditions: Gynecologic cancer cell panel viability, ATPlite luminescence, 48 h; series mostly up to 57.5 µM
# Procedure, shortened: as §1
# HeLa = assay: as above; conditions: Gynecologic cancer cell panel viability, ATPlite luminescence, 48 h; series mostly up to 57.5 µM
# Procedure, shortened: as §1
# Hek293T = assay: as above; conditions: Gynecologic cancer cell panel viability, ATPlite luminescence, 48 h, control line for the selectivity index; series mostly up to 57.5 µM
# Procedure, shortened: as §1
# JEG-3 = assay: as above; conditions: Gynecologic cancer cell panel viability, ATPlite luminescence, 48 h; series mostly up to 57.5 µM
# Procedure, shortened: as §1
# OV90 = assay: as above; conditions: Gynecologic cancer cell panel viability, ATPlite luminescence, 48 h; series mostly up to 57.5 µM
# Procedure, shortened: as §1
# PA-1 = assay: as above; conditions: Gynecologic cancer cell panel viability, ATPlite luminescence, 48 h; series mostly up to 57.5 µM
# Procedure, shortened: as §1
# SKOV3 = assay: as above; conditions: Gynecologic cancer cell panel viability, ATPlite luminescence, 48 h; series mostly up to 57.5 µM
# Procedure, shortened: as §1
# Tov-21-G = assay: as above; conditions: Gynecologic cancer cell panel viability, ATPlite luminescence, 48 h; series mostly up to 57.5 µM
# Procedure, shortened: as §1
# Tov112D = assay: as above; conditions: Gynecologic cancer cell panel viability, ATPlite luminescence, 48 h; series mostly up to 57.5 µM
# Procedure, shortened: as §1
# [1] = Drug repurposing screens with cells derived from glioblastoma tumor samples (AID 1345199); conditions: GBM patient neurospheres viability, ATP luminescence, 48 h; further: nearly all actives have a fitted effect of over 40% in size; further: potency means the concentration at half of the fitted maximal effect
# Procedure, shortened: (§2)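 Four patient lines of CD133+ GBM neurospheres were screened at several concentrations; hits were retested in those lines plus three slower-growing GBM lines, using 48-hour treatment and ATP-based viability.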
# astro = assay: as above; conditions: viability, ATP luminescence, 48 h; series mostly up to 45.9 µM
# Procedure, shortened: as §2
# [2] = biological target: Nuclear receptor subfamily 1 group I member 2 (Rattus norvegicus) (UniProt Q9R1A7); assay: qHTS assay for small molecule activators of the rat pregnane X receptor (rPXR) signaling pathway (AID 651751; call rule not given here); conditions: rPXR reporter cells, luciferase (One-Glo), 24 h
# Sequence of Nuclear receptor subfamily 1 group I member 2 (Rattus norvegicus) (Q9R1A7 whole entry, looked up): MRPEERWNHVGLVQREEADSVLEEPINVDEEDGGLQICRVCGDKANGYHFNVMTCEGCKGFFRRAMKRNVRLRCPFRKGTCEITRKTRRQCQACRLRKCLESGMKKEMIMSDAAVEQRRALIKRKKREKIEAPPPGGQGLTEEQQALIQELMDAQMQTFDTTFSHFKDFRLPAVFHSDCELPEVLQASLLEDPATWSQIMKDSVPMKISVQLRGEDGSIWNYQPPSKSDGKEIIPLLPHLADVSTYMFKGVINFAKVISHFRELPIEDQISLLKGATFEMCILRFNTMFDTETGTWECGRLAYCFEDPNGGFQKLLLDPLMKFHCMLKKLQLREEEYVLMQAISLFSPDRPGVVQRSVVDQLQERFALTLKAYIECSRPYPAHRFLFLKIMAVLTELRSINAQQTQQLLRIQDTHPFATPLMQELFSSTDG
# [3] = qHTS assay for small molecule activators of the human pregnane X receptor (PXR) signaling pathway (AID 720659; call rule not given here)
# UISO = assay: qHTS assay to identify novel small-molecules to repurpose for Merkel cell carcinoma treatment (AID 1296009); conditions: MCC and control cell lines, CellTiter-Glo viability, 72 h; series mostly up to 46 µM; further: nearly all actives have a fitted effect of over 60% in size; further: potency means the concentration at half of the fitted maximal effect
# Procedure, shortened: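 Cells were treated for 72 hr at 37 degree celsius with compounds in 8- or 11-point dose response. Viability was read by CellTiter-Glo luminescence, normalized to no-cell (cytotoxicity) and DMSO controls.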
# [4] = at 45.9 µM (top of the series), tumour line B
# [5] = at 45.9 µM (top of the series), tumour line D
# [6] = at 46 µM (top of the series), tumour line A
# [7] = at 46.1 µM (top of the series), tumour line C
structure (smiles),measurement,setting,value
CCOC(=O)[C@H](CCc1ccccc1)N[C@@H](C)C(=O)N1Cc2ccccc2C[C@H]1C(=O)O,Potency,C33A,inactive
same,Potency,CAOV3,inactive
same,Potency,CASKI,inactive
same,Potency,Es-2,inactive
same,Potency,HeLa,inactive
same,Potency,Hek293T,inactive
same,Potency,JEG-3,inactive
same,Potency,OV90,inactive
same,Potency,PA-1,inactive
same,Potency,SKOV3,inactive
same,Potency,Tov-21-G,inactive
same,Potency,Tov112D,inactive
same,"activity, negative = cell killing",[1]; [4],-8.88% (inactive)
same,"activity, negative = cell killing",[1]; [5],-11.4% (inactive)
same,"activity, negative = cell killing",[1]; [6],-15.3% (inactive)
same,"activity, negative = cell killing",[1]; [7],11.9% (inactive)
same,Potency,astro,inactive
CN(C)CCCOc1nn(Cc2ccccc2)c2ccccc12,Potency,C33A,inactive
same,Potency,CAOV3,inactive
same,Potency,CASKI,inactive
same,Potency,Es-2,inactive
same,Potency,HeLa,inactive
same,Potency,Hek293T,inactive
same,Potency,JEG-3,inactive
same,Potency,OV90,14.1 µM (active) and inactive
same,Potency,PA-1,31.6 µM (active) and inactive
same,Potency,SKOV3,22.4 µM (active) and inactive
same,Potency,Tov-21-G,31.6 µM (active) and inactive
same,Potency,Tov112D,inactive
same,"activity, negative = cell killing","[1]; at 20 µM (top of the series), tumour line C",-16.8% (inactive)
same,Potency,[1]; tumour line A,1.58 µM (active)
same,Potency,[1]; tumour line D,7.08 µM (active)
same,Potency,astro,inactive
CC(O)C(=O)O (stereo not given),Potency,C33A,inactive
same,Potency,CAOV3,inactive
same,Potency,CASKI,inactive
same,Potency,Es-2,inactive
same,Potency,HeLa,inactive
same,Potency,Hek293T,inactive
same,Potency,JEG-3,inactive
same,Potency,OV90,inactive
same,Potency,PA-1,inactive
same,Potency,SKOV3,inactive
same,Potency,Tov-21-G,inactive
same,Potency,Tov112D,inactive
same,"activity, negative = cell killing",[1]; [4],-5.68% (inactive)
same,"activity, negative = cell killing",[1]; [5],-11.1% (inactive)
same,"activity, negative = cell killing",[1]; [6],-8.3% (inactive)
same,"activity, negative = cell killing",[1]; [7],-6.94% (inactive)
same,Potency,astro,inactive
same,max response,[2],2.35% (inactive)
same,outcome,[3],inactive
c1ccc(OCc2ccc(CCCN3CCOCC3)cc2)cc1,Potency,C33A,inactive
same,Potency,CAOV3,inactive
same,Potency,CASKI,inactive
same,Potency,Es-2,inactive
same,Potency,HeLa,inactive
same,Potency,JEG-3,inactive
same,Potency,PA-1,inactive
same,Potency,SKOV3,inactive
same,Potency,Tov-21-G,inactive
same,Potency,Tov112D,inactive
same,Potency,astro,inactive
Oc1c(Cl)cc(Cl)cc1Sc1cc(Cl)cc(Cl)c1O,Potency,C33A,inactive
same,Potency,CAOV3,inactive
same,Potency,CASKI,inactive
same,Potency,Es-2,inactive
same,Potency,HeLa,inactive
same,Potency,Hek293T,inactive
same,Potency,JEG-3,inactive
same,Potency,OV90,inactive
same,Potency,PA-1,inactive
same,Potency,SKOV3,inactive
same,Potency,Tov-21-G,inactive
same,Potency,Tov112D,inactive
same,Potency,astro,10 µM (active)
same,outcome,[3],inactive
CC(CCc1ccccc1)NCC(O)c1ccc(O)c(C(N)=O)c1 (stereo not given),Potency,C33A,inactive
same,Potency,CAOV3,inactive
same,Potency,CASKI,inactive
same,Potency,Es-2,inactive
same,Potency,HeLa,inactive
same,Potency,Hek293T,inactive
same,Potency,JEG-3,inactive
same,Potency,OV90,inactive
same,Potency,PA-1,inactive
same,Potency,SKOV3,inactive
same,Potency,Tov112D,inactive
same,"activity, negative = cell killing",[1]; [4],-24.2% (inactive)
same,"activity, negative = cell killing",[1]; [5],-11.2% (inactive)
same,"activity, negative = cell killing",[1]; [7],-24% (inactive)
same,Potency,astro,inactive
CC(=O)Oc1ccc2c(c1)CC[C@@H]1[C@@H]2CC[C@]2(C)[C@@H](O)CC[C@@H]12,Potency,C33A,inactive
same,Potency,CAOV3,inactive
same,Potency,CASKI,inactive
same,Potency,Es-2,inactive
same,Potency,HeLa,6.31 µM (active)
same,Potency,Hek293T,inactive
same,Potency,JEG-3,inactive
same,Potency,OV90,inactive
same,Potency,SKOV3,inactive
same,Potency,Tov-21-G,inactive
same,"activity, negative = cell killing",[1]; [7],-5.95% (inactive)
same,Potency,[1]; tumour line A,12.6 µM (active)
COc1ccc(CN2CCN(C(c3ccc(F)cc3)c3ccc(F)cc3)CC2)c(OC)c1OC,Potency,C33A,inactive
same,Potency,CAOV3,inactive
same,Potency,CASKI,inactive
same,Potency,Es-2,inactive
same,Potency,HeLa,inactive
same,Potency,Hek293T,inactive
same,Potency,JEG-3,inactive
same,Potency,OV90,inactive
same,Potency,PA-1,inactive
same,Potency,SKOV3,inactive
same,Potency,Tov-21-G,inactive
same,Potency,Tov112D,inactive
same,"activity, negative = cell killing",[1]; [7],-24.3% (inactive)
same,Potency,[1]; tumour line A,3.16 µM (active)
same,Potency,[1]; tumour line D,11.2 µM (active)
same,Potency,astro,35.5 µM (active)
CCN(CC)CCNC(=O)COc1ccc(Cl)cc1,Potency,C33A,inactive
same,Potency,CAOV3,inactive
same,Potency,CASKI,inactive
same,Potency,Es-2,inactive
same,Potency,HeLa,inactive
same,Potency,Hek293T,inactive
same,Potency,JEG-3,inactive
same,Potency,OV90,inactive
same,Potency,PA-1,inactive
same,Potency,SKOV3,inactive
same,Potency,Tov-21-G,inactive
same,Potency,Tov112D,inactive
same,"activity, negative = cell killing",[1]; [4],1.81% (inactive)
same,"activity, negative = cell killing",[1]; [5],-18.1% (inactive)
same,Potency,astro,inactive
CCOC(=O)COc1ccc2c(C)c(CCN(CC)CC)c(=O)oc2c1Cl,Potency,UISO,inactive
same,Potency,C33A,inactive
same,Potency,CAOV3,inactive
same,Potency,CASKI,inactive
same,Potency,HeLa,inactive
same,Potency,Hek293T,inactive
same,Potency,JEG-3,inactive
same,Potency,OV90,inactive
same,Potency,PA-1,inactive
same,Potency,SKOV3,15.8 µM (active)
same,Potency,Tov112D,inactive
same,"activity, negative = cell killing",[1]; [4],-13.9% (inactive)
same,"activity, negative = cell killing",[1]; [7],-21.4% (inactive)
same,Potency,[1]; tumour line A,11.2 µM (active)
same,Potency,astro,inactive
c1ccc(-c2ccc(C(c3ccccc3)n3ccnc3)cc2)cc1 (stereo not given),Potency,C33A,inactive
same,Potency,CAOV3,inactive
same,Potency,CASKI,inactive
same,Potency,Es-2,inactive
same,Potency,HeLa,inactive
same,Potency,JEG-3,inactive
same,Potency,OV90,inactive
same,Potency,PA-1,inactive
same,Potency,Tov-21-G,inactive
same,Potency,Tov112D,inactive
same,"activity, negative = cell killing",[1]; [4],-29.4% (inactive)
same,Potency,[1]; tumour line A,3.55 µM (active)
same,Potency,[1]; tumour line D,11.2 µM (active)
O=C1[C@H]2CCCC[C@H]2C(=O)N1CCCCN1CCN(c2nsc3ccccc23)CC1,Potency,UISO,10.6 µM (active)
same,Potency,C33A,inactive
same,Potency,CAOV3,inactive
same,Potency,CASKI,inactive
same,Potency,Es-2,inactive
same,Potency,HeLa,inactive
same,Potency,JEG-3,inactive
same,Potency,PA-1,inactive
same,Potency,SKOV3,inactive
same,Potency,Tov-21-G,inactive
same,Potency,Tov112D,inactive
same,Potency,astro,inactive
